From PubChem BioAssay
Sampled rows, rich in hits. Any-hit rate of the full collection: about 4.8%.
USP1-UAF1 inh: blocks the human USP1/UAF1 deubiquitinase complex; O94782; recombinant USP1/UAF1, Ub-Rhodamine cleavage fluorescence; Potency, µM (top dose mostly 57.1 µM), inactives show at the highest dose activity change, negative = inhibition, most hits filed as inhibitors; hit rate 0.23% among 390,000; AID 743255; also: potency is read from the fitted curve at half-maximal effect; % is scaled to controls: 0 for no effect and ±100 for the full control effect; nearly all actives have a fitted effect of over 60% in size
Target sequence (O94782 whole entry, looked up): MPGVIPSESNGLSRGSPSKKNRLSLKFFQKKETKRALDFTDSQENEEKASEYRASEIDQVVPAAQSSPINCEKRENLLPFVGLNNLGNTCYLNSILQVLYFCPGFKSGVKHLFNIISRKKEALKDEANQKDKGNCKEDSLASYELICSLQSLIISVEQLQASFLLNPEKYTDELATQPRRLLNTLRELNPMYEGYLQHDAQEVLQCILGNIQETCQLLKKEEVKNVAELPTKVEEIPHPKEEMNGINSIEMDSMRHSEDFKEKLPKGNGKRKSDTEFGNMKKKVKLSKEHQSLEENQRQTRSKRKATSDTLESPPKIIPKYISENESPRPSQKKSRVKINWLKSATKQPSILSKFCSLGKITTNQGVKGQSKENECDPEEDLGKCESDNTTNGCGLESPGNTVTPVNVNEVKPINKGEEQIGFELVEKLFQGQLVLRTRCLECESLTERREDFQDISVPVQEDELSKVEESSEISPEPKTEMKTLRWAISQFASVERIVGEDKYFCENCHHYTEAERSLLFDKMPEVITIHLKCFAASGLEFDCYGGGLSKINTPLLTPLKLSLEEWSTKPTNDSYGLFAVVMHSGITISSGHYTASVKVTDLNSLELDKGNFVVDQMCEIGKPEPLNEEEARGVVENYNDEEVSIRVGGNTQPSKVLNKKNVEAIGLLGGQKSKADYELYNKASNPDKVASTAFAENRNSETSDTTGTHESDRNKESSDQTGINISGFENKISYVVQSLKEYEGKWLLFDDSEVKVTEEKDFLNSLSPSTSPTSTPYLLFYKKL
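High-throughput fluorogenic screen: 1nM USP1/UAF1 complex, Ub-Rho substrate 150nM final, 50mM HEPES pH 7.8 with 0.5mM EDTA, 0.1 mg/ml BSA, 1mM TCEP and 0.01% Tween-20.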
USP2a inh: inhibitors of human ubiquitin-specific protease USP2a. O75604. USP2 core, Ub-CHOP2 coupled fluorogenic reporter, 485/531. Potency, µM (series often up to 38.3 µM), for the others: at the top dose activity change, negative = inhibition, most hits filed as inhibitors. hit rate 0.01% among 330,000;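 also: potency is read from the fitted curve at half-maximal effect; plate controls were DMSO wells for no effect and full inhibition by NEM control for full effect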
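Deubiquitinase activity read as fluorescence (485/531 nm) after Ub-CHOP2 cleavage activates the enterokinase reporter on its substrate; USP2 core 10nM, Ub-CHOP2 and substrate 25nM each, 30min compound preincubation then 60min RT; data normalized to NEM, curves fitted.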
S2 tox: viability counter-screen for ATXN expression inhibitors | S2 cells (HEK-293 line with an ATXN2-luciferase reporter) viability, CellTiter-Fluor protease fluorescence, 24 h | Potency, µM (titrated, usually from 56.7 µM), actives largely listed as cytotoxic | hit rate 0.49% among 400,000 | AID 651635; also: potency is read from the fitted curve at half-maximal effect; nearly all actives have a fitted effect of over 40% in size
IL1B secr inh: inhibitors of inflammasome signaling (IL-1 beta secretion); THP-1 LPS/ATP IL-1B secretion, AlphaLISA, 16 h; hits give low values; activity change, % at 57.5 µM; hit rate 4.7% among 360,000; in the data active = activity change below about -50%; inconclusive = mostly about -30% to -49%; also: % is scaled to controls: 0 for no effect and ±100 for the full control effect
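Secreted IL-1B measured by AlphaLISA bead assay after 16 h compound exposure of THP-1 cells; compounds (final up to 57.5 uM) added 1 h before LPS (250 ng/mL) and ATP (1.25 mM) stimulation; lower signal means less secretion.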
ATXN2 expr inh: inhibitors of ATXN2 expression; Potency, µM (doses to about 57 µM), for the others: top-dose activity change, negative = inhibition, most hits filed as inhibitors; HEK-293 ATXN2-luciferase reporter, luminescence, 24 h; AID 1745845; hit rate 0.72% among 360,000; also: potency is read from the fitted curve at half-maximal effect; % is scaled to controls: 0 for no effect and ±100 for the full control effect; nearly all actives have a fitted effect of over 55% in size
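qHTS (up to 57 uM final) was run with 24 h compound exposure of reporter cells at 37 °C. Each well was multiplexed: SteadyGlo luminescence measured ATXN2-luciferase expression after a fluorogenic Gly-Phe-AFC viability readout (25 uM final).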
An asterisk follows results filed as active; i = inactive; ? = inconclusive; · = no result given; [ ] = remark or other dose. Unless noted, calls follow the shape of the dose curve; as a rule, active = well fitted curve in the direction sought with a large enough effect; inconclusive = small, poorly fitted or top-dose-only effect, or another doubt; inactive = no such curve, though single readings can be large; an effect the other way counts as inactive or inconclusive.

SMILES | USP1-UAF1 inh | USP2a inh | S2 tox | IL1B secr inh | ATXN2 expr inh
CCCNC(=O)N(C)C[C@H]1Oc2ncc(C#CCc3ccccc3)cc2C(=O)N([C@H](C)CO)C[C@H]1C | -24.0% | · | i | -26.9 | -6.2%
CN(C)CCNC(=O)c1cccc(-c2cnc3c(NC=O)cc(-c4ccc(F)cc4)cn23)c1 | · | · | · | -8.2 | 0.0%
COc1ccc2ccccc2c1-c1sc(Nc2ccccc2)n[n+]1-c1ccc(F)cc1 | 10.2% | 1.2% | 28.2µM* | -78.1* | 28.2µM*
Cc1ccccc1C(=O)NC(NC(=S)Nc1ccc(S(N)(=O)=O)cc1)C(Cl)(Cl)Cl (centres undefined) | -11.1% | -2.5% | i | -27.0 | -0.7%
CC(NC(=S)Nc1cccc(C(F)(F)F)c1)C(C)(C)C (centres undefined) | -7.6% | 0.7% | ? | -80.9* | -17.2%[11.3 µM]
COc1ccc(C(=O)C(C)OC(=O)COc2ccccc2)cc1 (centres undefined) | -7.2% | 4.0% | i | 6.9 | ·
Cc1cc(O)cc(O)c1C=NCc1ccco1 | -1.7% | -0.5% | 17.8µM* | -10.1 | ?
CC(C)(C)c1ccc(Oc2ccc(N)cn2)cc1 | -17.5% | -1.9% | i | 5.0 | 9.47µM*
CCCn1c(NCc2c[nH]c3ccccc23)nc2ccccc21 | -16.1% | 4.3% | ? | -52.4* | 5.2%
COc1cc2c(cc1OC)CN(c1ccc(-c3ccccc3OC)nn1)CC2 | -8.0% | 1.9% | ? | · | ?
CC(C)(C)C(=O)Cn1ncc(N2CCOCC2)c(Cl)c1=O | -14.4% | -0.8% | i | 17.0 | ·
COc1ccc2c(c1)c1c(c(=O)n(Cc3ccccc3)c(=O)n1CC(=O)NCc1ccc(C)cc1)n2C | -20.5% | · | i | · | 10.6%
COc1ccc(NC(=O)NCc2cccnc2)cc1 | -9.2% | 4.6% | i | -13.9 | -1.4%
O=C(CNC(=O)c1ccc(S(=O)(=O)N2CCCC2)cc1)N/N=C/c1ccccc1Cl | -5.6% | -0.8% | i | -19.3 | -7.8%
O=C(NC(=S)Nc1ccc(Cc2ccncc2)cc1)c1ccccc1F | -5.7% | 0.5% | i | -74.1* | -21.6%
Cc1c(OCC(=O)NC2CC(C)(C)NC(C)(C)C2)ccc2c1oc(=O)c1ccccc12 | -13.7% | -0.9% | ? | ? | 17.8µM*
N#CCC(=O)Nc1ccc(C(=O)OCC(=O)c2ccc3c(c2)NC(=O)CO3)cc1 | -3.4% | 2.9% | i | 6.1 | -2.8%
O=C(CSc1nnc(Nc2ccccc2)s1)NC1CC1 | -7.3% | -1.4% | i | -1.7 | ·
CCN(CC)CCC(c1ccc2c(c1)OCO2)c1c(OC)cc(OC)c2ccc(=O)oc12 (centres undefined) | -26.2% | -0.1% | 10µM* | -8.9 | 10.3%
Cc1ccc2cc(CN(Cc3nnnn3C3CCCCC3)CC3CCCO3)c(=O)[nH]c2c1 (centres undefined) | -10.9% | 2.2% | ? | -9.2 | -8.6%
CCNS(=O)(=O)c1ccc(CCC(=O)N2CCN(c3cccc(Cl)c3)CC2)cc1 | -17.0% | 0.3% | i | -51.4* | -5.1%
CCN(CC)CCCNC1=C(Cl)C(=O)c2ccccc2C1=O | ? | 4.3% | 23.8µM* | -110.0* | ?
Cc1cc(N)n2nc(-c3ccccc3)cc2n1 | -13.2% | 1.4% | i | -71.8* | 13.7%
CNC[C@H](CC1CCCCC1)NC[C@H](CO)NCCc1cccc(C(F)(F)F)c1 | -14.2% | 1.3% | 22.4µM* | -60.1* | 28.2µM*
S=C(NCc1ccccc1)NC1CCCc2ccccc21 (centres undefined) | -21.1% | 4.0% | i | -56.7* | 4.4%
SMILES | USP1-UAF1 inh | USP2a inh | S2 tox | IL1B secr inh | ATXN2 expr inh
Cc1ccc(-c2cc3nn(-c4ccccc4)c(N)c3c(=O)o2)cc1 | -10.0% | -5.0% | i | -56.1* | 22.4%
COC(=O)C1C(=O)N(S(=O)(=O)c2ccc([N+](=O)[O-])cc2)c2ccccc21 (centres undefined) | · | · | · | -12.6 | ·
CCOC(=O)c1c(C)[nH]c(C(=O)CN(C)CC(=O)Nc2ccccc2Cl)c1C | -21.1% | -1.3% | i | 13.9 | -11.9%
Cc1ccc(C(C)C)cc1NC(=O)Nc1ccc([N+](=O)[O-])cc1 | ? | 7.1% | ? | -52.2* | ·
O=c1oc(-c2ccccc2)cc(Cl)c1Cl | -12.9% | 5.0% | · | -99.5* | ?
COc1ccc(CCNC(=S)Nc2ccc(OC)cc2)cc1 | -27.4% | -8.7% | i | 2.5 | 2.2%
